Experimental data from the supplement of paper PMC6555819.

Experiments:
Assay in all cases: PBM binding z-score (relative to random genomic background probes); higher = stronger binding; sequences stand for … in GC…GCGATTGACAGCGTAGAATGAAGG
[1] = test system: PPARg:RXRa DBDmut IVT, anti-RXR (DBD mutation: RXRa K156A/R161A, NR concentration 270 nM, RXRa partner concentration 90 nM)
Summary of the method: (§1)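 Scanned fluorescence from custom Agilent 4×180K protein-binding microarrays was regression-normalized. Binding z-scores use random background probes as reference. Ligand-free nuclear receptor dimers were incubated on the arrays for 1 h and detected with antibodies against each partner (one per run).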

[2] = test system: PPARg:RXRa IVT, anti-PPARg (NR concentration 270 nM, RXRa partner concentration 90 nM)
Summary of the method: as §1

[3] = test system: PPARg DBDmut:RXRa IVT, anti-PPARg (DBD mutation: PPARg1 K132A/R137A, NR concentration 270 nM, RXRa partner concentration 90 nM)
Summary of the method: as §1

[4] = test system: PPARg DBDmut IVT, anti-PPARg (DBD mutation: PPARg1 K132A/R137A, NR concentration 270 nM)
Summary of the method: as §1

[5] = test system: PPARg homodimer (NR concentration 180 nM)
Summary of the method: as §1

[6] = test system: PXR:RXRa (NR concentration 270 nM, RXRa partner concentration 90 nM)
Summary of the method: as §1

[7] = test system: PXR homodimer (NR concentration 270 nM)
Summary of the method: as §1

[8] = test system: RARa:RXR (NR concentration 270 nM, RXRa partner concentration 90 nM)
Summary of the method: as §1

[9] = test system: RARa homodimer (NR concentration 270 nM)
Summary of the method: as §1

[10] = test system: RARb:RXRa (NR concentration 270 nM, RXRa partner concentration 90 nM)
Summary of the method: as §1

ATCGGAAGGTCGAGGTGAGTATAGAGAAAGGGAA
PBM binding z-score [1]: 0.383 | PBM binding z-score [2]: 1.36 | PBM binding z-score [3]: 0.811 | PBM binding z-score [4]: 0.693 | PBM binding z-score [5]: 1.44 | PBM binding z-score [6]: 1.1 | PBM binding z-score [7]: 0.218 | PBM binding z-score [8]: 1.59 | PBM binding z-score [9]: 0.522

TCTTGTTGATCAAAGGTTAAGAAAGCCGAAGCCT
PBM binding z-score [1]: 1.8 | PBM binding z-score [2]: 2.11 | PBM binding z-score [3]: 1.32 | PBM binding z-score [4]: 0.442 | PBM binding z-score [5]: 1.36 | PBM binding z-score [6]: 1.74 | PBM binding z-score [7]: 0.07 | PBM binding z-score [8]: 2.31 | PBM binding z-score [9]: 0.624 | PBM binding z-score [10]: 2.04

ATATGTAGGTTAGCGGGGGTCATTCAGACTAGGC
PBM binding z-score [1]: 7.07 | PBM binding z-score [2]: 6.87 | PBM binding z-score [3]: 5.31 | PBM binding z-score [4]: 9.65 | PBM binding z-score [5]: 3.57 | PBM binding z-score [6]: 6.34 | PBM binding z-score [7]: 3.48 | PBM binding z-score [8]: 5.77 | PBM binding z-score [9]: 1.94 | PBM binding z-score [10]: 3.55

GATACGGGGTCAGCTAGAGGCCAGAGTATGGAAA
PBM binding z-score [1]: 3.12 | PBM binding z-score [2]: 4.66 | PBM binding z-score [3]: 1.44 | PBM binding z-score [4]: 0.481 | PBM binding z-score [5]: 4.42 | PBM binding z-score [6]: 5.75 | PBM binding z-score [7]: 0.6 | PBM binding z-score [8]: 6.84 | PBM binding z-score [9]: 0.888 | PBM binding z-score [10]: 5.15

AGTCAAATTTCACTAGGTAACGTAAGATTCAGCT
PBM binding z-score [1]: 1.53 | PBM binding z-score [2]: 2.38 | PBM binding z-score [3]: 0.835 | PBM binding z-score [4]: 0.824 | PBM binding z-score [5]: 0.334 | PBM binding z-score [6]: 0.334 | PBM binding z-score [7]: -0.0218 | PBM binding z-score [8]: 0.0458 | PBM binding z-score [9]: 1.44

CGTCAAAGCTCAACTAAGGTAACGTAAAGCACGC
PBM binding z-score [1]: 0.431 | PBM binding z-score [2]: -0.398 | PBM binding z-score [3]: -1.05 | PBM binding z-score [4]: -0.108 | PBM binding z-score [5]: 0.191 | PBM binding z-score [6]: -0.124 | PBM binding z-score [7]: -0.0533 | PBM binding z-score [8]: 0.83 | PBM binding z-score [9]: -0.0738

CCTCGGAGGACAGAAGGTCAGATCTGTCCGCTTT
PBM binding z-score [1]: 0.207 | PBM binding z-score [2]: -0.0702 | PBM binding z-score [3]: -0.934 | PBM binding z-score [4]: -1.55 | PBM binding z-score [5]: 1.35 | PBM binding z-score [6]: 1.65 | PBM binding z-score [7]: -0.42 | PBM binding z-score [8]: 1.98 | PBM binding z-score [9]: 0.321

CGTCCAAGGTCAACAGGTCAGTGAAAGCGACGTG
PBM binding z-score [1]: 3.88 | PBM binding z-score [2]: 4.5 | PBM binding z-score [3]: 0.0184 | PBM binding z-score [4]: 0.0079 | PBM binding z-score [5]: 5.41 | PBM binding z-score [6]: 4.98 | PBM binding z-score [7]: 1.28 | PBM binding z-score [8]: 5.92 | PBM binding z-score [9]: 1.34

AGCGAAAGGTCGAAGGTGAGTATACCCACCCGAA
PBM binding z-score [1]: 0.0438 | PBM binding z-score [2]: 2.06 | PBM binding z-score [3]: 0.39 | PBM binding z-score [4]: -0.438 | PBM binding z-score [5]: 1.16 | PBM binding z-score [6]: 2.97 | PBM binding z-score [7]: -0.17 | PBM binding z-score [8]: 4.28 | PBM binding z-score [9]: 0.406 | PBM binding z-score [10]: 3.6

CGTCCAAGGTCAGCAGGTCACTGAAAGCGACGTG
PBM binding z-score [1]: 3.75 | PBM binding z-score [2]: 4.56 | PBM binding z-score [3]: 0.394 | PBM binding z-score [4]: -1.07 | PBM binding z-score [5]: 5.36 | PBM binding z-score [6]: 4.71 | PBM binding z-score [7]: 0.781 | PBM binding z-score [8]: 6.22 | PBM binding z-score [9]: 2.7

GCTGCTAGGTAAGGTTGGTCAGCTAACGGGTACG
PBM binding z-score [1]: 0.515 | PBM binding z-score [2]: 0.0144 | PBM binding z-score [3]: -1.12 | PBM binding z-score [4]: -0.451 | PBM binding z-score [5]: -0.00134 | PBM binding z-score [6]: -0.363 | PBM binding z-score [7]: -0.442 | PBM binding z-score [8]: -0.608 | PBM binding z-score [9]: -0.745

ATCGAAAGGTCGAAAGTGAGTATACCCACCCGAA
PBM binding z-score [1]: -0.0216 | PBM binding z-score [2]: 1.35 | PBM binding z-score [3]: 1.11 | PBM binding z-score [4]: 0.905 | PBM binding z-score [5]: 0.0924 | PBM binding z-score [6]: 2.02 | PBM binding z-score [7]: 0.265 | PBM binding z-score [8]: 2.62 | PBM binding z-score [9]: 0.478 | PBM binding z-score [10]: 3.19

CCTACTGGGCCAAGCTCATTGATCAGTCAAAGCA
PBM binding z-score [1]: 4.44 | PBM binding z-score [2]: 2.91 | PBM binding z-score [3]: -0.901 | PBM binding z-score [4]: -1.44 | PBM binding z-score [5]: -0.727 | PBM binding z-score [6]: -0.626 | PBM binding z-score [7]: -0.809 | PBM binding z-score [8]: -0.399 | PBM binding z-score [9]: -1.2 | PBM binding z-score [10]: -0.112

TAGCCTAGGTCAGATCGGGCCAGTCTACGCTATA
PBM binding z-score [1]: 0.403 | PBM binding z-score [2]: 1.41 | PBM binding z-score [3]: -0.912 | PBM binding z-score [4]: -0.787 | PBM binding z-score [5]: -0.159 | PBM binding z-score [6]: 1.18 | PBM binding z-score [7]: -0.895 | PBM binding z-score [8]: 1.05 | PBM binding z-score [9]: -1.11

CCTACTGGGCCAAGGTCTTTGATCAGTCAAAGCA
PBM binding z-score [1]: 3.2 | PBM binding z-score [2]: 3.33 | PBM binding z-score [3]: -0.858 | PBM binding z-score [4]: -1.46 | PBM binding z-score [5]: 0.00705 | PBM binding z-score [6]: -0.407 | PBM binding z-score [7]: -0.601 | PBM binding z-score [8]: -0.344 | PBM binding z-score [9]: -0.879

AGAATGGGGTTAAGATCAGGGAAACAGAATACAT
PBM binding z-score [1]: 3.55 | PBM binding z-score [2]: 3.66 | PBM binding z-score [3]: 1.77 | PBM binding z-score [4]: 1.97 | PBM binding z-score [5]: 2.18 | PBM binding z-score [6]: 2.98 | PBM binding z-score [7]: 2.24 | PBM binding z-score [8]: 3.46 | PBM binding z-score [9]: 1.79 | PBM binding z-score [10]: 2.47

ATATGTAGGTCATCGGGTCATTCAGTTTGCGCAT
PBM binding z-score [1]: 8.44 | PBM binding z-score [2]: 8.83 | PBM binding z-score [3]: 6.46 | PBM binding z-score [4]: 6.66 | PBM binding z-score [5]: 5.23 | PBM binding z-score [6]: 5.5 | PBM binding z-score [7]: 8.57 | PBM binding z-score [8]: 6.32 | PBM binding z-score [9]: 2.05 | PBM binding z-score [10]: 4.65

GCTGCTAGGTCATGTTGGTCAGCTAACGGGTACG
PBM binding z-score [1]: 4.28 | PBM binding z-score [2]: 3.3 | PBM binding z-score [3]: 0.275 | PBM binding z-score [4]: 1.15 | PBM binding z-score [5]: 2.55 | PBM binding z-score [6]: 1.49 | PBM binding z-score [7]: -0.31 | PBM binding z-score [8]: 2.42 | PBM binding z-score [9]: 0.287 | PBM binding z-score [10]: 3.69

GCTGCTAGGTCAGGTTGGTCTGCTAACGGGTACG
PBM binding z-score [1]: 3.08 | PBM binding z-score [2]: 2.35 | PBM binding z-score [3]: -0.411 | PBM binding z-score [4]: -0.998 | PBM binding z-score [5]: 0.673 | PBM binding z-score [6]: 0.505 | PBM binding z-score [7]: -0.437 | PBM binding z-score [8]: 0.971 | PBM binding z-score [9]: 0.182

ATATGAAGGTTATCGGGTCATTCAGTTTGCGCAT
PBM binding z-score [1]: 3.47 | PBM binding z-score [2]: 4.42 | PBM binding z-score [3]: 1.16 | PBM binding z-score [4]: 1.48 | PBM binding z-score [5]: 2.47 | PBM binding z-score [6]: 3.93 | PBM binding z-score [7]: 8.15 | PBM binding z-score [8]: 4.44 | PBM binding z-score [9]: 0.435

CCTTCTGGGCCATTCAGAGGTCATTGATCATATG
PBM binding z-score [1]: 4.48 | PBM binding z-score [2]: 3.89 | PBM binding z-score [3]: -0.117 | PBM binding z-score [4]: 0.751 | PBM binding z-score [5]: 2.03 | PBM binding z-score [6]: 4.77 | PBM binding z-score [7]: 2.46 | PBM binding z-score [8]: 4.25 | PBM binding z-score [9]: 0.112 | PBM binding z-score [10]: 3.25

CCCACTGGGCCATTCAGAGGTCATTGATCATATG
PBM binding z-score [1]: 3.42 | PBM binding z-score [2]: 4.55 | PBM binding z-score [3]: 0.045 | PBM binding z-score [4]: -0.746 | PBM binding z-score [5]: 1.93 | PBM binding z-score [6]: 4.67 | PBM binding z-score [7]: 2 | PBM binding z-score [8]: 4.2 | PBM binding z-score [9]: 0.72 | PBM binding z-score [10]: 2.96

CGTCAAAGTTCAACTAAGGTAACGTATAGCACGC
PBM binding z-score [1]: 0.646 | PBM binding z-score [2]: 2.49 | PBM binding z-score [3]: 2.35 | PBM binding z-score [4]: 1.51 | PBM binding z-score [5]: 3.82 | PBM binding z-score [6]: 5.78 | PBM binding z-score [7]: 5.22 | PBM binding z-score [8]: 4.65 | PBM binding z-score [9]: 2.34

CTCGAAAGGTCGGTTGAGGTGAGTAAACGGATAA
PBM binding z-score [1]: -0.271 | PBM binding z-score [2]: 0.901 | PBM binding z-score [3]: 0.0903 | PBM binding z-score [4]: -0.255 | PBM binding z-score [5]: 0.98 | PBM binding z-score [6]: 3 | PBM binding z-score [7]: 0.167 | PBM binding z-score [8]: 2.19 | PBM binding z-score [9]: 0.141

CCTACTGGGCCATCAGGTGATTGATATCAACGTT
PBM binding z-score [1]: 3.79 | PBM binding z-score [2]: 4.34 | PBM binding z-score [3]: 0.38 | PBM binding z-score [4]: -0.0432 | PBM binding z-score [5]: -0.3 | PBM binding z-score [6]: -0.668 | PBM binding z-score [7]: -0.342 | PBM binding z-score [8]: -0.448 | PBM binding z-score [9]: -0.0417 | PBM binding z-score [10]: 0.0448
